The source made the active and inactive calls. Rule for the calls: active = hit-call score of the fitted dose curve at least 0.9, where 1 is the maximum; inactive = score below 0.9.
Assays:
[1] = target: Transcription factor E2F1 (Homo sapiens) (UniProt Q01094); experiment: ATG_E2F_CIS: Attagene CIS-FACTORIAL HepG2 Assay for human E2F Transcription Factor 1 (AID 2282935); conditions: HepG2 Attagene cis-reporter, E2F reporter RNA transcripts; actives raise or lower the signal
Method in brief: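 Multiplexed cis-reporter assay: HepG2, transient transfection, 24 h dosing, mRNA quantitation by labeled RT-PCR and CE.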

[2] = ATG_E_Box_CIS: Attagene CIS-FACTORIAL HepG2 Assay for human Enhancer Box (E-box) (AID 2282936); conditions: HepG2 E-box cis-reporter transcription, actives raise or lower the signal
Method in brief: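 Multiplexed CIS reporter system in transiently transfected HepG2 cells measures native transcription factor activity. Reporter RNA after 24 h exposure is profiled by RT-PCR-capillary electrophoresis.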

[3] = ATG_M_61_CIS: Attagene CIS-FACTORIAL HepG2 Assay for M61 Transcription Factor (Internal Marker) (AID 2282937); conditions: HepG2 Attagene CIS-FACTORIAL M61 internal marker reporter; actives raise or lower the signal
Method in brief: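 Fluorescence from labelled cDNA fragments, separated by capillary electrophoresis, quantifies reporter induction. HepG2 cells bearing transiently transfected cis-promoter MRTUs were incubated with test chemical for 24 h; DMSO defined baseline for gain/loss fitting.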

[4] = ATG_M_19_CIS: Attagene CIS-FACTORIAL HepG2 Assay for M19 Transcription Factor (Internal Marker) (AID 2282939); conditions: HepG2 Attagene CIS-FACTORIAL M19 internal marker reporter; actives raise or lower the signal
Method in brief: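 Transfect HepG2 with MRTU reporter library → dose chemical, 24 h → isolate total RNA, reverse-transcribe with oligo(dT) → PCR, 6-FAM label, HpaI cut (2 h, 37 C) → capillary electrophoresis. Bidirectional fit vs DMSO.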

[5] = ATG_ERE_CIS: Attagene CIS-FACTORIAL HepG2 Assay for Estrogen Response Element (ERE) (AID 2282940); conditions: HepG2 ERE cis-reporter, Attagene RNA transcript; actives raise or lower the signal
Method in brief: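 Transient MRTU transfection of human HepG2; cis-element promoters; 24 h dosing; total RNA → RT (oligo dT) → PCR → 6-FAM primer extension → HpaI digest → CE fluorescence. Bidirectional fit, DMSO baseline.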

[6] = ATG_Ets_CIS: Attagene CIS-FACTORIAL HepG2 Assay for human Erythroblast Transformation Specific (ETS) (AID 2282941); conditions: HepG2 ETS cis-reporter transcription, actives raise or lower the signal
Method in brief: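 Steps: transfect HepG2 with multiple reporter units; treat compound 24 h; isolate RNA, DNase-treat, reverse-transcribe; PCR-amplify, label with 6-FAM, digest with HpaI; separate by capillary electrophoresis. Activity fitted both directions versus DMSO.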

[7] = target: Hepatocyte nuclear factor 3-beta (Homo sapiens) (UniProt Q9Y261); experiment: ATG_FoxA2_CIS: Attagene CIS-FACTORIAL HepG2 Assay for human Forkhead box A2 (FOXA2) (AID 2282942); conditions: HepG2 cis-reporter transcription factor activity, 24 h; actives raise or lower the signal
Method in brief: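 In transiently transfected human HepG2 cells, promoter-driven reporter mRNA levels after 24 h chemical exposure are determined via RT-PCR with capillary electrophoresis. DMSO serves as baseline for bidirectional fitting.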

[8] = ATG_FoxO_CIS: Attagene CIS-FACTORIAL HepG2 Assay for human Forkhead box O (FoxO) (AID 2282943); conditions: HepG2 Attagene cis-reporter, FoxO element, mRNA; actives raise or lower the signal
Method in brief: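 HepG2 cells transiently transfected with cis-promoter-driven multiple reporter transcription units; 24 h after chemical dosing, reporter mRNA quantified by RT-PCR, fluorescent primer extension, HpaI digestion and capillary electrophoresis. Bidirectional fitting versus DMSO baseline.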

[9] = ATG_GATA_CIS: Attagene CIS-FACTORIAL HepG2 Assay for human GATA Binding Protein (AID 2282944); conditions: HepG2 GATA cis-element reporter, Attagene multiplex mRNA; actives raise or lower the signal
Method in brief: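 Transient MRTU transfection, HepG2, 24 h compound exposure. Total RNA → oligo(dT) RT → PCR → 6-FAM primer extension → HpaI cut → CE. Bidirectional fit vs DMSO.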

[10] = ATG_GLI_CIS: Attagene CIS-FACTORIAL HepG2 Assay for human Zinc Finger Protein GLI1 (AID 2282945); conditions: HepG2, Attagene cis-factorial reporter mRNA, GLI element; actives raise or lower the signal
Method in brief: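 HepG2 cells transiently transfected with cis-promoter multiplexed reporter units report endogenous transcription factor activity. After 24 h chemical exposure, reporter mRNA was quantified by RT-PCR, 6-FAM labelling, HpaI digestion and capillary electrophoresis, with bidirectional fitting against DMSO.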

[11] = ATG_GRE_CIS: Attagene CIS-FACTORIAL HepG2 Assay for human Glucocorticoid Response Elements (GRE) (AID 2282947); conditions: HepG2 GRE cis-reporter, Attagene multiplex mRNA; actives raise or lower the signal
Method in brief: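 Following 24 h chemical exposure of transiently transfected HepG2 cells, total RNA was reverse-transcribed and reporter cDNA amplified, fluorescently labelled and sized by capillary electrophoresis. Signal gain or loss was fitted relative to DMSO vehicle.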

[12] = ATG_ISRE_CIS: Attagene CIS-FACTORIAL HepG2 Assay for human Interferon Regulatory Factor 1 (IRF1) binding to an Interferon-Stimulated Response Element (ISRE) (AID 2282948); conditions: HepG2 ISRE cis-reporter (Attagene), mRNA transcription readout; actives raise or lower the signal
Method in brief: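 Transfected HepG2 (multiple reporter transcription units, cis elements) dosed 24 h. RNA → oligo(dT) RT → PCR → 6-FAM primer extension → HpaI → CE. DMSO = negative control/baseline.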

[13] = ATG_M_32_CIS: Attagene CIS-FACTORIAL HepG2 Assay for M32 Transcription Factor (Internal Marker) (AID 2282949); conditions: HepG2 Attagene cis-factorial M32 reporter, mRNA; actives raise or lower the signal;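 note: background control marker of the multiplexed CIS panel rather than a real target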
Method in brief: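 HepG2 cells transiently transfected with multiplexed cis-regulated reporter units, dosed 24 h. Reporter mRNA quantified by RT-PCR, 6-FAM labelling, HpaI digestion and capillary electrophoresis; bidirectional fit vs DMSO.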

[14] = ATG_M_06_CIS: Attagene CIS-FACTORIAL HepG2 Assay for M06 Transcription Factor (Internal Marker) (AID 2282950); conditions: HepG2 Attagene CIS-FACTORIAL M06 internal marker reporter; actives raise or lower the signal
Method in brief: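 Read-out is fluorescence of labelled reporter cDNA fragments resolved by capillary electrophoresis after RT-PCR. Cells: HepG2 carrying transfected cis-promoter reporter units, treated 24 h. Gain or loss of signal fitted relative to DMSO.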

[15] = target: Hypoxia-inducible factor 1-alpha (Homo sapiens) (UniProt Q16665); experiment: ATG_HIF1a_CIS: Attagene CIS-FACTORIAL HepG2 Assay for human Hypoxia Inducible Factor 1 (HIF1A) (AID 2282951); conditions: HepG2 Attagene cis-factorial HIF1a reporter transcription; actives raise or lower the signal
Method in brief: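 In this multiplexed cell assay, HepG2 cells bearing transfected cis reporters are dosed for 24 h and reporter mRNA is read by RT-PCR plus capillary electrophoresis; signal increases and decreases are both scored against DMSO.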

[16] = target: Hepatocyte nuclear factor 6 (Homo sapiens) (UniProt Q9UBC0); experiment: ATG_HNF6_CIS: Attagene CIS-FACTORIAL HepG2 Assay for human Hepatocyte Nuclear Factor 6 (HNF6) (AID 2282952); conditions: HepG2 Attagene cis-factorial HNF6 reporter transcription; actives raise or lower the signal
Method in brief: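 HepG2, transient MRTU transfection (cis promoters); 24 h chemical exposure; total RNA → oligo(dT) RT → PCR → 6-FAM labelling → HpaI cut → CE; bidirectional fit vs DMSO.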

[17] = ATG_MRE_CIS: Attagene CIS-FACTORIAL HepG2 Assay for human Metal Responsive Element (MRE) (AID 2282954); conditions: HepG2 MRE cis-reporter transcription, Attagene multiplex; actives raise or lower the signal
Method in brief: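 Step one: transfect HepG2 with cis-regulated reporter units. Step two: dose 24 h. Step three: isolate RNA, RT-PCR, 6-FAM label, HpaI digest, capillary electrophoresis. Fit bidirectionally to DMSO.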

[18] = target: Bile acid receptor (Homo sapiens) (UniProt Q96RI1); experiment: ATG_IR1_CIS: Attagene CIS-FACTORIAL HepG2 Assay for human Nuclear Receptor Subfamily 1 Group H Member 4 (NR1H4), IR1 submotif (AID 2282946); conditions: IR1 reporter transcription, actives raise or lower the signal
Method in brief: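 Transient MRTU transfection, HepG2; 24 h dosing; RNA → RT-PCR → 6-FAM primer extension → HpaI digest → capillary electrophoresis fluorescence. Gain/loss of signal fitted relative to DMSO.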

[19] = target: Heat shock factor protein 1 (Homo sapiens) (UniProt Q00613); experiment: ATG_HSE_CIS: Attagene CIS-FACTORIAL HepG2 Assay for human Heat Shock Transcription Factor 1 (HSE) (AID 2282953); conditions: HepG2 HSE cis-reporter, Attagene RNA transcription; actives raise or lower the signal
Method in brief: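 HepG2, transient MRTU transfection, cis-promoter reporters (endogenous TF activity). 24 h compound. RNA → oligo(dT) RT → PCR → 6-FAM primer extension → HpaI cut → CE. Bidirectional fit vs DMSO.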

Measured: AC50

Hypoxia-inducible factor 1-alpha (Homo sapiens), sequence (Q16665 whole entry, looked up): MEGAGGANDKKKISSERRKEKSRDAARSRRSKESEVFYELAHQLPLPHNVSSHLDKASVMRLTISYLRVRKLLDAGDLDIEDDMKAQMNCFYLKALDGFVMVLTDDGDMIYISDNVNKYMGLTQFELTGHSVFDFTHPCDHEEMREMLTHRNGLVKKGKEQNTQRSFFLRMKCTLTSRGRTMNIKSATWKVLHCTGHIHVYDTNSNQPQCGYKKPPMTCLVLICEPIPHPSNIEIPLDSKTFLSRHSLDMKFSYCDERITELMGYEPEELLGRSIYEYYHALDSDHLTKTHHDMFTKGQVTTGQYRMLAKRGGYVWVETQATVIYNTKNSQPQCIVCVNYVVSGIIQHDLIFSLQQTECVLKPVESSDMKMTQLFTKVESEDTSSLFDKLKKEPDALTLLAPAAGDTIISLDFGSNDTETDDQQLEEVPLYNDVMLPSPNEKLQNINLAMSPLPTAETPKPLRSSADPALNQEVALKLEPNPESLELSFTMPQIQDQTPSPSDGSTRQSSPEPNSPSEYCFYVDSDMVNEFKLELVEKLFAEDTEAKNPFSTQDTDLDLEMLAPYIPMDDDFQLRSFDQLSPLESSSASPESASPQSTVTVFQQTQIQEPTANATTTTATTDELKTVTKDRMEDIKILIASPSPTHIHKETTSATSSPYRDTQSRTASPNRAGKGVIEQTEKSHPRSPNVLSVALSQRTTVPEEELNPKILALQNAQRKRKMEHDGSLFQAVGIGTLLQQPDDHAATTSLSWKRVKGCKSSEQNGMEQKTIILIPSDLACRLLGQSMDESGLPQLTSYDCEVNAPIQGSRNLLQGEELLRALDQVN
Heat shock factor protein 1 (Homo sapiens), sequence (Q00613 whole entry, looked up): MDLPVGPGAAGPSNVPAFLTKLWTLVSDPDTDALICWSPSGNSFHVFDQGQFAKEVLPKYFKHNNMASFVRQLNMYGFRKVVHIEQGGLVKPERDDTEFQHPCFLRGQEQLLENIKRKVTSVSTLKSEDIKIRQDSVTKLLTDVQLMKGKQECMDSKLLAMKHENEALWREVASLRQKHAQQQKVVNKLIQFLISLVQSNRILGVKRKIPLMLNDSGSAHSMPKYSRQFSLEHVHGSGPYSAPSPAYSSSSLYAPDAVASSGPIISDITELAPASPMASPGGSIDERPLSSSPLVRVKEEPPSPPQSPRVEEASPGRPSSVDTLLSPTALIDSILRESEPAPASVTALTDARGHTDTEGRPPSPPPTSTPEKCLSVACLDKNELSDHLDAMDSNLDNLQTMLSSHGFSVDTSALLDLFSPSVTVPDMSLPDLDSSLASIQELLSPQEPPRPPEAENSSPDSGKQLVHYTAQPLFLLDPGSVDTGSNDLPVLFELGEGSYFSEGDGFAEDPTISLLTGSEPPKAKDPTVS
Bile acid receptor (Homo sapiens), sequence (Q96RI1 whole entry, looked up): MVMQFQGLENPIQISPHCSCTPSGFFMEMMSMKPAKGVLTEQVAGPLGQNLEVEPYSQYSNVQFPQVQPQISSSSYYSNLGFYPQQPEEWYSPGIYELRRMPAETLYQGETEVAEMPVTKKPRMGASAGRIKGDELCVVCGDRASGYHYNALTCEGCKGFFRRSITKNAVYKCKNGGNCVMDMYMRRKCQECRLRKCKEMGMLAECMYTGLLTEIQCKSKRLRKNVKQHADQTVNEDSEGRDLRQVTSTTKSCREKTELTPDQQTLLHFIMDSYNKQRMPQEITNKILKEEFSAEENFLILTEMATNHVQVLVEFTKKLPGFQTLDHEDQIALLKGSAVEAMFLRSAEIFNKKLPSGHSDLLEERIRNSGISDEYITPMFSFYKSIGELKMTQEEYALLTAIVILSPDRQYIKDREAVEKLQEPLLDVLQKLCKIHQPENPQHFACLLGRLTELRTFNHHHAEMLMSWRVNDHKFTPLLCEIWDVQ
Hepatocyte nuclear factor 6 (Homo sapiens), sequence (Q9UBC0 whole entry, looked up): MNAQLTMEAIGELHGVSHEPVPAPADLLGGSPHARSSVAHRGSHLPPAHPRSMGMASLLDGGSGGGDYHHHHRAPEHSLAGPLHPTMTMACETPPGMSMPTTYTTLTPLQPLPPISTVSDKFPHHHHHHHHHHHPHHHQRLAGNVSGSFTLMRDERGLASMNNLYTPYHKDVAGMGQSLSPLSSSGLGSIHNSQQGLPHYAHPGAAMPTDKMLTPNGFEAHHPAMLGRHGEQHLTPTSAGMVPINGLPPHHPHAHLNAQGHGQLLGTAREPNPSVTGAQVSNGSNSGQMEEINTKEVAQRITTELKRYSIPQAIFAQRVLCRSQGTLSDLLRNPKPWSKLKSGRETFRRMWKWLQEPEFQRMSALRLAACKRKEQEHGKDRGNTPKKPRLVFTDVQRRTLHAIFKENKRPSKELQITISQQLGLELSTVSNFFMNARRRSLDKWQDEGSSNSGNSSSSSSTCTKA
Transcription factor E2F1 (Homo sapiens), sequence (Q01094 whole entry, looked up): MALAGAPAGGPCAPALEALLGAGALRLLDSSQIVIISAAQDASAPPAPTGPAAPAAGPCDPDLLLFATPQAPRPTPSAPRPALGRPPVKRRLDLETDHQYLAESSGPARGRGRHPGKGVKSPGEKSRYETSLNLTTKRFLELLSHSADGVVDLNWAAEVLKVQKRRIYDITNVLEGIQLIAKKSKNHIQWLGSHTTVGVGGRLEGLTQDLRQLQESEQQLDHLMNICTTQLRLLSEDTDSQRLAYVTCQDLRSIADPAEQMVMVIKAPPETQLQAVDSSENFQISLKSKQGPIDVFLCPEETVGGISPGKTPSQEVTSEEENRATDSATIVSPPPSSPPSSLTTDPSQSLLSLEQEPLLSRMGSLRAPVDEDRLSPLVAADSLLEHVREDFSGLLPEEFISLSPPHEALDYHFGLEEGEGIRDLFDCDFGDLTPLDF
Hepatocyte nuclear factor 3-beta (Homo sapiens), sequence (Q9Y261 whole entry, looked up): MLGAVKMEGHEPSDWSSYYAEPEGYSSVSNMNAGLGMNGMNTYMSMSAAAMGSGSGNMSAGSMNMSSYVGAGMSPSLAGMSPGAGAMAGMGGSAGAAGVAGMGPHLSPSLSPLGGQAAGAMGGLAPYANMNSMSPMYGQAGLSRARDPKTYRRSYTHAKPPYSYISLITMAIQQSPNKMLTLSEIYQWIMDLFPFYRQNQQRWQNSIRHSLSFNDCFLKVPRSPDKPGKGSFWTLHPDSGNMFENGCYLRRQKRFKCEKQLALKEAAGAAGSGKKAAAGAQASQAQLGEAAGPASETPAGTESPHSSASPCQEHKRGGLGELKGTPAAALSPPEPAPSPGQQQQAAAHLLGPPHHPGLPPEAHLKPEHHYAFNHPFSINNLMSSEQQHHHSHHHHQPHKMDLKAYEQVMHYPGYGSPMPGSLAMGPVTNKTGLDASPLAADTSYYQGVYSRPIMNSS

CC(=O)OCC=C(C)C
not listed: [18] | [19]
inactive: all other assays above

O=C(O)C1CCC(C(=O)O)CC1 (configuration not stated)
not listed: [16]
inactive: all other assays above

C=CCCCCCCCCOC(C)=O
not listed: [17]
inactive: all other assays above

Cc1ccc(S(=O)(=O)N=C=O)cc1
not listed: [18]
inactive: all other assays above

C=CC(=O)OCC(C)OCC(C)OCC(C)OC(=O)C=C (configuration not stated)
active: [2] 68.6 µM | [6] 60.1 µM | [8] 100 µM | [12] 86.1 µM | [17] 46.1 µM
not listed: [10] | [18]
inactive: all other assays above

CC(=O)CC(=O)Nc1ccccc1C
not listed: [18]
inactive: all other assays above

CCCCCCCO
active: [5] 30 µM
not listed: [11] | [18]
inactive: all other assays above

C=CC(=O)O[C@H]1C[C@@H]2CC[C@@]1(C)C2(C)C
active: [2] 25.3 µM | [4] 157 µM | [5] 24.9 µM | [10] 186 µM | [13] 150 µM | [19] 161 µM
inactive: all other assays above

Source: PubChem BioAssay (EPA / NIEHS)
